Bioassay records: PubChem BioAssay, National Center for Advancing Translational Sciences (NCATS)
Sampled rows, rich in hits. Any-hit rate of the full collection: about 10%.
ALDH1A1 block: qHTS Assay for Inhibitors of Aldehyde Dehydrogenase 1 (ALDH1A1); Purified ALDH1A1, NADH fluorescence, propionaldehyde substrate; actives 7.3% (n = 220,000); Potency, µM (titrated, usually from 75.3 µM), actives largely listed as inhibitors; active = well fitted inhibition curve with a large enough effect, not every such curve was filed as active; inconclusive = small, poorly fitted or top-dose-only effect, or another doubt; inactive = no such curve, though single readings can be large or run the other way
HPGD block: qHTS Assay for Inhibitors of HPGD (15-Hydroxyprostaglandin Dehydrogenase). 15-hydroxyprostaglandin dehydrogenase [NAD(+)] (Homo sapiens), P15428. purified HPGD, NADH fluorescence kinetic, PGE2 substrate. Potency, µM, most hits filed as inhibitors. actives 4.3% (n = 150,000). AID 894, 2007; active = well fitted inhibition curve with a large enough effect, not every such curve was filed as active; inconclusive = small, poorly fitted or top-dose-only effect, or another doubt; inactive = no such curve, though single readings can be large or run the other way
Target sequence (P15428 whole entry, looked up): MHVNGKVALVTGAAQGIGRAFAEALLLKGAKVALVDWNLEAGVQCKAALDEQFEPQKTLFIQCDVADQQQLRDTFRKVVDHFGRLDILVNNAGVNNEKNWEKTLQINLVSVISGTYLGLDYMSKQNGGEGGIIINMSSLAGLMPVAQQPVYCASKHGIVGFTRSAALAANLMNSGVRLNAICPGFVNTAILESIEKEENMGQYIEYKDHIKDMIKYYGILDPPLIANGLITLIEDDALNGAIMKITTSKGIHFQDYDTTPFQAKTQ
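20 nM HPGD preincubated 15 min at room temperature with compound in 50 mM Tris-HCl pH 8, 0.01% Tween 20. Started with 1 mM NAD+ and 30 uM prostaglandin E2; NADH fluorescence (360/450 nm) read 5 times over 30-s intervals, last minus first.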
PNC assembly inh: High Content Assay for Compounds that inhibit the Assembly of the Perinucleolar Compartment; PC3M PTB-GFP, PNC prevalence imaging, 16 h; hits give low values; activity change (PNC), negative = inhibition, % at 10 µM; actives 3.1% (n = 140,000);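 active = readout at or below -70, meaning at least 70% loss of cells showing the perinucleolar compartment, a nuclear body marking cancer cells; inconclusive = readout between -30 and a set limit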
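PC3M cells stably expressing PTB-GFP, 750–1000 cells/well, treated 16 h at 37 °C with compound (23 nl of library stock), in duplicate. After paraformaldehyde fixation and Hoechst stain, imaged at 20x; PNC prevalence scored by image analysis.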
GLA inh pH 4.5: qHTS Assay for Inhibitors of Human alpha-Galactosidase at pH 4.5; activity change, negative = inhibition, % at 105 µM; Alpha-galactosidase A (Homo sapiens), P06280; 230,000 tested, under 10 active; purified enzyme, 4-MU-alpha-Gal fluorescence, pH 4.5; AID 1467, 2008
Target sequence (P06280 whole entry, looked up): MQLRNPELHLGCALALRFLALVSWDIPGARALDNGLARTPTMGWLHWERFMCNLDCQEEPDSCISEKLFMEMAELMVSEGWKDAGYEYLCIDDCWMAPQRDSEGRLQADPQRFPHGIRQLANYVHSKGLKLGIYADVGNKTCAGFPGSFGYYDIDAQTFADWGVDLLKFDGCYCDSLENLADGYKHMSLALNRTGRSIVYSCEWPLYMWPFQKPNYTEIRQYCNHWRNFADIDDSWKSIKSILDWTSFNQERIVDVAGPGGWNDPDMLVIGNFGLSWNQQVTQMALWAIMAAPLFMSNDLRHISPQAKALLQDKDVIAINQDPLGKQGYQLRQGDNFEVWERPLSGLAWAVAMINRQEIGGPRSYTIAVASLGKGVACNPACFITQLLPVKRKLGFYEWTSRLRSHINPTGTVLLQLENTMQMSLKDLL
GLA spleen mod: qHTS Assay for Inhibitors and Activators of Human alpha-Galactosidase From Spleen Homogenate; Potency, µM (titrated, usually from 80 µM), usual class: inhibitors; AID 2107, 2009; Alpha-galactosidase A (Homo sapiens), P06280; actives 0.008% (n = 240,000); human spleen homogenate, 4MU-alpha-Gal fluorescence, 40 min
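Spleen homogenate 1 ug + cpd (titration) + 4-MU-alpha-D-galactopyranoside 1 mM; 37C 40 min; 50 mM citrate/phosphate pH 5.0, 0.01% Tween-20; stop pH 10; fluorescence 365/440; AC50 via Hill.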
ALOX12 inhib: qHTS Assay for Inhibitors of 12-hLO (12-human lipoxygenase). Polyunsaturated fatty acid lipoxygenase ALOX12 (Homo sapiens), P18054. purified 12-hLO, xylenol orange hydroperoxide absorbance. Potency, µM (series often up to 57.1 µM), hits mostly inhibitors. actives 0.12% (n = 150,000). AID 1452, 2008; also: nearly all actives have a fitted effect of over 55% in size
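Hydroperoxide formation by human 12-lipoxygenase from 40 uM arachidonic acid was followed colorimetrically via ferric-xylenol orange complex, using the 573/405 nm absorbance ratio. Enzyme concentration was 150 nM, with 30 min reaction at room temperature.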
Each line names hits and unclear results; the compound was inactive in the other large screens. Unless noted, calls follow the shape of the dose curve; as a rule, active = well fitted curve in the direction sought with a large enough effect; inconclusive = small, poorly fitted or top-dose-only effect, or another doubt; inactive = no such curve, though single readings can be large; an effect the other way counts as inactive or inconclusive.

O=C(C1CCCN(S(=O)(=O)c2cnc[nH]2)C1)N(CCc1ccccc1)Cc1ccccc1 (configuration not stated)	ALDH1A1 block 11µM
Cc1ccc(N2C(=O)CSC2c2cccnc2)c(Cl)c1 (configuration not stated)	none (no result: ALDH1A1 block, HPGD block, PNC assembly inh, ALOX12 inhib)
O=C(CSCCO)Nc1ccccc1	none
c1ccc(-c2nc(-c3cccc4ccccc34)c(NC3CCCCC3)o2)cc1	none (no result: PNC assembly inh)
CCOc1ccc(OCCSc2nc3ccccc3[nH]2)cc1	HPGD block 25µM, PNC assembly inh -92
NC(=O)SCC(=O)Nc1ccccc1C(=O)O	none (no result: HPGD block, PNC assembly inh, ALOX12 inhib)
CSc1ccccc1NC(=O)CN(C)CC(=O)NCc1ccccc1	ALDH1A1 block 0.2µM, GLA spleen mod 35µM (no result: HPGD block, PNC assembly inh, ALOX12 inhib)
COCC(=O)N1CCC2(CC1)CCN(c1ccc(-c3ccccc3)cc1)CC2	ALDH1A1 block inconclusive (no result: PNC assembly inh, GLA inh pH 4.5)
O=C(O)C1CC(=O)N(c2ccc(OCc3ccccc3)cc2)C1 (configuration not stated)	PNC assembly inh inconclusive
COc1ccc(CCNC(=O)C2CCC(CNS(=O)(=O)c3ccccc3)CC2)cc1OC (configuration not stated)	ALDH1A1 block 0.63µM (no result: HPGD block, PNC assembly inh, ALOX12 inhib)
Cc1noc(C)c1-c1nccc(NCCN2CCOCC2)n1	ALDH1A1 block inconclusive (no result: HPGD block, PNC assembly inh, GLA inh pH 4.5, ALOX12 inhib)
O=C1CC(Sc2ncccn2)C(=O)N1c1ccccc1C(F)(F)F (configuration not stated)	ALDH1A1 block 20µM
CC(=O)C1=C(O)C(=O)N(CCN2CCOCC2)C1c1ccccc1 (configuration not stated)	ALDH1A1 block 25.1µM
CC(C)(C)N(CC#CCC(O)(c1ccccc1)c1ccccc1)CCO	ALDH1A1 block inconclusive (no result: HPGD block, PNC assembly inh, ALOX12 inhib)
O=c1oc2ccccc2nc1/C=C(O)/C=C\c1ccccc1	ALDH1A1 block 13µM
O=C(C1CCCN(S(=O)(=O)c2cccc3nonc23)C1)N1CCN(c2cccc(Cl)c2)CC1 (configuration not stated)	none
c1ccc(Cn2nnnc2C(c2ccccc2)N2CCN(c3nc4ccccc4s3)CC2)cc1 (configuration not stated)	ALDH1A1 block 11µM
COc1ccc(OC)c(C2CC(=O)c3c([nH]c(C(=O)OCC4CCCO4)c3C)C2)c1 (configuration not stated)	ALDH1A1 block inconclusive
COc1ccc(C(c2c(O)nc[nH]c2=O)c2c(O)nc[nH]c2=O)cc1	none (no result: ALDH1A1 block, HPGD block, PNC assembly inh, ALOX12 inhib)
O=[N+]([O-])c1ccc(Sc2nnnn2-c2ccccc2)c(Cl)c1	ALDH1A1 block 3.55µM
CCOc1ccc(OCCCCn2ccnc2)cc1	none
O=C(Cn1c2[n+](c3ccc(C(F)(F)F)cc31)CCCCC2)Nc1ccc(Br)cc1	none (no result: HPGD block, PNC assembly inh, ALOX12 inhib)
COC(=O)c1ccc(C(=O)Nc2ccc3nc(-c4cccnc4)[nH]c3c2)cc1	PNC assembly inh -83.1
CSCc1cc(N2CCOCC2)nc(SCc2ccc(Cl)c(Cl)c2)n1	ALDH1A1 block inconclusive
O=C(C1=C(O)C(=O)N(CCCN2CCOCC2)C1c1ccncc1)c1cc2ccccc2o1 (configuration not stated)	ALDH1A1 block 14.1µM
Cc1oc(-c2nc3ccccc3n2C)cc1C(=O)c1ccccc1	ALDH1A1 block inconclusive, HPGD block 35.5µM
COc1ccccc1Nc1ccc(C(=O)NC2CCCCC2)cn1	HPGD block 15.8µM
Cc1ccccc1-c1cc(C(=O)Nc2nc3c(s2)CCCC3)c2ccccc2n1	ALDH1A1 block inconclusive, HPGD block inconclusive, PNC assembly inh -100.0
O=C(N/N=C/c1cccc([N+](=O)[O-])c1)c1ccc2nc[nH]c2c1	ALDH1A1 block 11.2µM, PNC assembly inh inconclusive
CN1CCN(c2cc(-c3ccc(N(C)C)cc3)ncn2)CC1	ALDH1A1 block inconclusive, HPGD block inconclusive, GLA spleen mod inconclusive (no result: PNC assembly inh)
CCc1nnc(NC(=O)c2ccc(S(=O)(=O)N(CC)Cc3ccccc3)cc2)o1	ALDH1A1 block 17.8µM (no result: HPGD block)
N=c1n(CC(=O)c2ccc([N+](=O)[O-])cc2)c2ccccc2n1Cc1ccccc1Cl	PNC assembly inh -87.8
N[C@@H](CSSC[C@H](N)C(=O)O)C(=O)O	none (no result: ALDH1A1 block, HPGD block, PNC assembly inh, GLA inh pH 4.5, ALOX12 inhib)
N#C/C(=C\c1ccc([N+](=O)[O-])o1)C(=O)Nc1ccc(F)cc1	ALDH1A1 block 11.2µM (no result: HPGD block, PNC assembly inh, ALOX12 inhib)
Cn1cnnc1SCC(=O)Nc1cccc(C(=O)O)c1	PNC assembly inh inconclusive
O=C(CN(Cc1ccc(F)cc1)S(=O)(=O)c1ccc(S(=O)(=O)N2CCOCC2)cc1)Nc1ccccc1	none
O=C(CSc1n[nH]c(-c2ccccc2O)n1)N1CCCc2ccccc21	HPGD block 10µM, ALOX12 inhib inconclusive
Cc1cccc(NC(=O)Cn2c(O)c(N=NC(N)=S)c3ccccc32)c1	none (no result: ALDH1A1 block, HPGD block, PNC assembly inh, ALOX12 inhib)
CC(C)Oc1cccc(C(=O)NC(=S)Nc2ccc(N3CCN(C)CC3)cc2)c1	ALDH1A1 block inconclusive (no result: HPGD block, PNC assembly inh, ALOX12 inhib)
CCC(Sc1nc2cc3c(cc2c(=O)n1Cc1ccco1)OCO3)C(=O)Nc1ccccc1OC (configuration not stated)	ALDH1A1 block 1.1µM
CCOC(=O)CC(=O)Nc1ccc(C(=O)OCC)cc1	none
NC1=NCC2c3ccccc3Cc3ccccc3N12 (configuration not stated)	none (no result: ALDH1A1 block, HPGD block, PNC assembly inh, GLA inh pH 4.5, ALOX12 inhib)
COc1cc(C(C)=O)ccc1Oc1ncnc2c1cnn2-c1cccc(Cl)c1	none
Cn1cc([N+](=O)[O-])c(C(=O)Nc2ccc(C(=O)N3CCCCC3)cc2)n1	HPGD block 0.4µM, PNC assembly inh inconclusive
Cn1c(=S)[nH]c2scc(-c3cccs3)c2c1=O	ALDH1A1 block 22.4µM (no result: HPGD block, PNC assembly inh, ALOX12 inhib)
CC(C)NC[C@@H](O)COc1cccc2ccccc12	none (no result: PNC assembly inh)
CCCOc1ccc(N2C(=O)CC(NNC(=O)c3ccc(COc4ccccc4)o3)C2=O)cc1 (configuration not stated)	ALDH1A1 block inconclusive
COc1ccccc1NC(=O)CSC(N)=O	ALDH1A1 block 1.6µM
CCCCC[C@H](O)/C=C/[C@@H]1[C@H]2C/C(=C/CCCC(=O)O)C[C@H]2C[C@H]1O	none (no result: PNC assembly inh)
CCCCCCn1cnc2c(oc3nc4c(cc32)CCCC4)c1=O	ALDH1A1 block 3.5µM
O=C(CC1CCCCC1)NC1CCCC1	HPGD block 18µM
COc1cccc(NC(=O)C2CCCN(S(=O)(=O)c3cccc4nonc34)C2)c1 (configuration not stated)	none (no result: HPGD block, PNC assembly inh, ALOX12 inhib)
Cn1c(SCC(=O)Nc2ncc(C(F)(F)F)cc2Cl)nnc1-c1ccc(Cl)cc1	PNC assembly inh inconclusive
